Mtb FBA inh – inhibitors of M. tuberculosis fructose-bisphosphate aldolase; P9WQA3; actives 2.3% (n = 360,000); purified M. tuberculosis FBA, fluorescence read-out; inhibition, % at 1 µM; in the data active means inhibition above about 27%
Target sequence (P9WQA3 whole entry, looked up): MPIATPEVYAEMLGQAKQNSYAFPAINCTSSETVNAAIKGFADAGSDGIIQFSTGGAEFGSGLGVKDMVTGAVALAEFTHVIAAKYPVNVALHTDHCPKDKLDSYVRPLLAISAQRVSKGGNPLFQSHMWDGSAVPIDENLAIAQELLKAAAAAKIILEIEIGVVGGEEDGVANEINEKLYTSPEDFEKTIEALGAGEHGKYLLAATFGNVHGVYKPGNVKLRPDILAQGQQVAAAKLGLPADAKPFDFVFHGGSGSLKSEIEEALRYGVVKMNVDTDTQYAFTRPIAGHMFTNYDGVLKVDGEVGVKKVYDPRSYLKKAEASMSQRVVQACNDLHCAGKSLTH
BioA inh-1 – blocks M. tuberculosis BioA enzyme activity; purified M. tuberculosis BioA enzyme, plate reader; inhibition, % at 9.99 µM; actives 0.096% (n = 360,000); AID 602481; in the data active means inhibition above about 40%; inconclusive means no clear call, values can overlap the other calls
GDH-TPI counter – inhibits GDH-TPI coupling enzymes, artifact for Mtb FBA screen. inhibition, % at 4.8 µM. GDH-TPI coupled enzyme counterscreen, NADH absorbance. actives 1.2% (n = 360,000); in the data active means inhibition above about 30%
Mtb hypoxia rep – reduces hypoxia-regulated biosensor signal in M. tuberculosis | M. tuberculosis hypoxia-regulated fluorescent reporter, fluorescence | fluorescence inhibition, % (concentration not given with the values) | actives 0.1% (n = 300,000); in the data active means fluorescence inhibition mostly above about 23%, no sharp cut-off; inactive means mostly below about 17%
FadD28 binding – inhibitors of Mycobacterium tuberculosis FadD28 bisubstrate binding | FadD28 bisubstrate probe binding, fluorescence polarization | inhibition, % at 12.5 µM | actives 0.22% (n = 360,000) | AID 588549; in the data active means inhibition above about 8.5%, passing the limit was not always enough; inconclusive means no clear call, values can overlap the other calls
BioA inh-2 – blocks M. tuberculosis BioA aminotransferase. 310 tested, under 10 active. AID 651679. shares compounds with BioA inh-1. max activity, %. purified BioA enzyme, plate reader, dose response;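 further: top concentration of the dilution series was 10 µM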
HepG2 cytotox – cytotoxicity in HepG2 cells; shares compounds with BioA inh-1; plate reader; max activity, %; 310 tested, under 10 active; AID 651898
3T3 cytotox 5 – kills NIH3T3 cells; AID 651900; shares compounds with BioA inh-1; activity change, negative = cytotoxicity, % at 26 µM; NIH3T3 cytotoxicity, plate reader; 310 tested, under 10 active
Numbers stand for hits; . = inactive; ? = inconclusive; / = no result shown. This is a sample that favours compounds with a hit; in the whole collection about 2.9% have one here. Unless noted, how the calls were made is not given here.

SMILES | Mtb FBA inh | BioA inh-1 | GDH-TPI counter | Mtb hypoxia rep | FadD28 binding | BioA inh-2 | HepG2 cytotox | 3T3 cytotox 5
O=C(c1ccncc1)N1CC[C@@H]2[C@@H](CO)Nc3ccc(Br)cc3[C@@H]21 | / | 47.6 | / | / | / | . | . | .
FC(F)(F)c1nc2nc(Cl)c(Cl)nc2[nH]1 | . | / | . | / | . | / | / | /
O=C(N[C@H]1CC[C@@H](CCn2cc(-c3cccnc3)nn2)O[C@@H]1CO)c1ccccc1F | / | 55 | / | / | / | . | . | .
COc1cc2c(c(OC)c1OC)-c1c(cc(OC)c(OC)c1OC)C[C@](C)(O)C(C)C2 (stereo not given in full) | / | / | / | . | / | / | / | /
COc1ccc(N=Cc2c(O)n(C)c(=O)n(C)c2=O)cc1 | . | . | . | . | . | / | / | /
CCOC(=O)C1CCN(C(=O)c2cc3ccc(OC)cc3[nH]2)CC1 | . | . | . | . | / | / | / | /
Nc1nc(NCCO)nc(NCc2ccccc2)c1[N+](=O)[O-] | . | . | . | . | . | / | / | /
COC(=O)C1=C(C)Nc2sc(C(N)=O)c(N)c2C1c1ccncc1 (stereo not given) | . | 76 | . | . | . | . | . | .
CC1=CC2=NC(=O)/C(=C\c3cc(C)n(-c4ccccc4F)c3C)C(=N)N2O1 | . | 41 | . | . | . | . | . | .
COC(=O)c1ccc(COc2ccc3ccc(=O)oc3c2)o1 | . | . | . | . | . | / | / | /
CCCc1c(OCCCOc2ccc(OCC(=O)O)cc2)ccc(C(C)=O)c1O | . | 79 | . | . | . | . | . | .
O=C(NN=Cc1ccco1)c1ccc(NC(=O)c2ccccc2Cl)cc1 | / | / | / | . | / | / | / | /
Cc1cc(OCC(=O)OC(C)C)c2c3c(c(=O)oc2c1)CCCC3 | . | . | . | . | . | / | / | /
CC(=NOC(=O)c1ccccc1F)c1nccs1 | / | / | / | . | / | / | / | /
C[C@@H]1CN([C@H](C)CO)C(=O)Cc2cc(NS(=O)(=O)c3ccc(Cl)cc3)ccc2O[C@@H]1CN(C)S(=O)(=O)c1cn(C)cn1 | / | . | / | / | / | / | / | /
CCOC(=O)C1CCN(C(=O)Nc2ccc3snnc3c2)CC1 | . | 72 | . | . | . | . | . | .
COCCNC(=O)C[C@@H]1CC[C@@H]2[C@@H](COc3ccc(NC(=O)Nc4cccc(F)c4)cc3C(=O)N2C)O1 | / | 40 | / | / | / | . | . | .
O=C(Nc1ccc(F)cc1)NC1CCN(Cc2nnnn2Cc2ccco2)CC1 | . | 74.4 | . | . | . | . | ? | .
COCCNC(=O)C[C@H]1CC[C@@H]2[C@@H](COc3ccc(NC(=O)Nc4cccc(F)c4)cc3C(=O)N2C)O1 | / | 55 | / | / | / | . | . | .
Cc1ccc(NC(=O)CSc2nc(=O)n(CCCN3CCOCC3)c3c2CCCC3)cc1F | . | 47 | . | . | . | . | . | .
C/C=C/c1ccc2c(c1)O[C@@H](CN(C)C(=O)Cc1cccnc1)[C@H](C)CN([C@H](C)CO)S2(=O)=O | / | 55.9 | / | / | / | . | . | .
CCC(=O)N1CC[C@@H]2[C@@H](CO)N(C)c3ccc(-c4cccc(F)c4)cc3[C@@H]21 | / | 67.8 | / | / | / | . | . | .
COc1ccc2c(c1)c(C(=O)CN1CCC3(CC1)OCCO3)c(C)n2Cc1ccccc1 | . | 59 | . | / | . | . | . | .
C[C@@H]1CN([C@@H](C)CO)C(=O)c2cc(-c3ccccc3F)cnc2O[C@@H]1CN(C)Cc1ccc(F)cc1 | / | . | / | / | / | / | / | /
O=C(Nc1cccnc1)c1ccc(N2CCOCC2)c([N+](=O)[O-])c1 | . | 49 | . | . | . | . | . | .
SMILES | Mtb FBA inh | BioA inh-1 | GDH-TPI counter | Mtb hypoxia rep | FadD28 binding | BioA inh-2 | HepG2 cytotox | 3T3 cytotox 5
COc1cc(-c2n[nH]c(=S)n2-c2cccc(C(F)(F)F)c2)cc(OC)c1OC | . | 42.6 | . | . | . | . | . | .
C/C=C/c1ccc2c(c1)O[C@@H](CN(C)C(=O)c1ccc3c(c1)OCO3)[C@@H](C)CN([C@@H](C)CO)S2(=O)=O | / | 46.3 | / | / | / | . | . | .
Cc1ccc(S(=O)(=O)N2C[C@@H](O)COC[C@H]3O[C@@H](CC(=O)NCc4ccc(Cl)c(Cl)c4)CC[C@@H]32)cc1 | / | . | / | / | / | / | / | /
COc1cc(-c2n[nH]c(=S)n2C(C)c2ccccc2)cc(OC)c1OC (stereo not given) | . | 64.4 | . | . | . | . | . | .
COc1ccc(Nc2c(-c3ccc(OC)cc3)nc3cnccn23)cc1 | . | 46 | . | . | . | . | . | .
CC(=O)c1ccc(NC(=O)C2CC(=O)N(Cc3ccccc3)C2)cc1 (stereo not given) | . | 74 | . | . | . | . | . | .
CSc1ccc(C=Nn2nnnc2N)cc1 | / | / | / | . | / | / | / | /
Cc1nc2sc(C(c3ccc(Cl)cc3)N3CCN(c4ccccc4F)CC3)c(O)n2n1 (stereo not given) | . | 43.4 | . | / | . | . | . | .
CCN(C(=O)COc1cc(OC)ccc1C(C)=O)C1CCS(=O)(=O)C1 (stereo not given) | . | . | . | . | . | / | / | /
COCC(=O)N1CC[C@@H]2[C@@H](CO)N(C)c3ccc(-c4ccc(F)cc4)cc3[C@@H]21 | / | 60.6 | / | / | / | . | . | .
NC(=O)c1cnn2c(C(F)(F)F)cc(-c3ccccc3)nc12 | . | . | . | / | . | / | / | /
Cc1ccc(-c2nn(CCC(=O)Nc3cccnc3)c(=O)c3ccccc23)cc1 | . | 89 | . | . | . | . | . | .
O=C(N[C@@H]1CC[C@H](CCn2cc(-c3cccnc3)nn2)O[C@@H]1CO)c1ccccc1F | / | 60 | / | / | / | . | . | .
COc1ccc(NC(=O)Nc2cccc3c2O[C@@H](CN(C)Cc2ccc(C(=O)O)cc2)[C@@H](C)CN([C@@H](C)CO)C3=O)cc1 | / | . | / | / | / | / | / | /
NC(=O)c1c(N=Cc2cccs2)sc2c1CCCC2 | / | / | / | . | / | / | / | /
Cc1cc2c(c(=O)n1Cc1cccnc1)C(c1cccs1)C(C#N)=C(N)O2 (stereo not given) | . | 64 | . | / | . | . | . | .
C[C@H](CO)N1C[C@H](C)[C@H](CN(C)Cc2ccc3c(c2)OCO3)Oc2ccc(NS(=O)(=O)c3cn(C)cn3)cc2C1=O | / | . | / | / | / | / | / | /
CC[C@]12C(=O)N(C)CC(C3C(=O)N(C)C(=O)C31)N2C(=O)c1ccc(C)cc1 (stereo not given in full) | / | / | / | . | / | / | / | /
COCCNC(=O)C[C@@H]1CC[C@@H]2[C@H](COc3ccc(NC(=O)Nc4cccc(F)c4)cc3C(=O)N2C)O1 | / | 45 | / | / | / | ? | . | .
COc1ccc(C(=O)Nc2cccc(NC(=O)c3cccs3)c2)cc1 | . | 59.3 | . | . | . | . | . | .
COc1ccc(-c2cc(NC=O)c3ncc(-c4cccc(C(=O)N(C)C)c4)n3c2)cn1 | . | 42 | . | / | . | . | . | .
COc1cccc(S(=O)(=O)N2CCCCN3[C@H](C2)[C@H](c2ccc(-c4ccccc4)cc2)[C@@H]3CO)c1 | / | . | / | / | / | / | / | /
COC(=O)c1c(C(=O)OC)c(-c2ccccc2)n2c1CS(=O)C2 (stereo not given) | . | 73 | . | . | . | . | . | .

Source: PubChem
